{
  "source": "PubChem BioAssay (NCATS)",
  "note": "Active and inactive are the calls of the source. Calls come from the whole dose curve; as a rule, active = well fitted curve in the direction sought with a large enough effect; inconclusive = small, poorly fitted or top-dose-only effect, or another doubt; inactive = no such curve, though single readings can be large or run the other way.",
  "data": [
    {"biological_target": "Methanococcus maripaludis chaperonin (MmCpn) (UniProt Q6LX38)", "sequence (Q6LX38 1-543)": "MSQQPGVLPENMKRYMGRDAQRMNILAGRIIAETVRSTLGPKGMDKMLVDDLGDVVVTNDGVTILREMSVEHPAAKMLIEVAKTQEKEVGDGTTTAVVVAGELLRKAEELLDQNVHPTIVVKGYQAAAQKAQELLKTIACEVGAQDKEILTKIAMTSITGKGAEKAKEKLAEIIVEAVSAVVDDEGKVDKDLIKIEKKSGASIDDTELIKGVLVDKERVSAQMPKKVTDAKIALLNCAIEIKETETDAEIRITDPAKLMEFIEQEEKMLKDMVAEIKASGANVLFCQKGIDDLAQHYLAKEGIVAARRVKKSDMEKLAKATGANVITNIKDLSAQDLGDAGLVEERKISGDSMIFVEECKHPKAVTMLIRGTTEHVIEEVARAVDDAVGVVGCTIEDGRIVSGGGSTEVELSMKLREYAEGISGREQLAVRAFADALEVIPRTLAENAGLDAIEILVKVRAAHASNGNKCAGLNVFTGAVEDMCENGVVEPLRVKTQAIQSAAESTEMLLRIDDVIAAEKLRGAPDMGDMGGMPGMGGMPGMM", "assay": "High-Throughput Screening for Modulators of Cytosolic Chaperonin Activity: MmCpn Primary Screen (AID 488978); note: 0% is about no effect", "settings": "Purified MmCpn ATPase activity, ADP HTRF detection, 10 min; series mostly up to 76.9 µM; activity change, negative = inhibition: at the top concentration", "in_short": "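Measures ATPase turnover of the M. maripaludis chaperonin (50 nM final) against 30 uM ATP over 10 min at 37C, with compound added 5 min beforehand at room temperature. ADP is quantified by HTRF immunodetection.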", "values": [
      {"smiles": "O=C1Cc2cc(CCN3CCN(c4nsc5ccccc45)CC3)c(Cl)cc2N1", "activity change, negative = inhibition": "1.59% (inactive)"},
      {"smiles": "CC(CCc1ccc(O)cc1)NCCc1ccc(O)c(O)c1", "note": "(stereo not given)", "activity change, negative = inhibition": "1.88% (inactive)"},
      {"smiles": "COc1cc2c(c(OC)c1OC)-c1ccc(OC)c(=O)cc1[C@@H](NC(C)=O)CC2", "activity change, negative = inhibition": "0.153% (inactive)"},
      {"smiles": "O=c1c(O)c(-c2ccc(O)c(O)c2)oc2cc(O)cc(O)c12", "activity change, negative = inhibition": "-5.88% (inactive)"},
      {"smiles": "CCOC(=O)Nc1ccc(NCc2ccc(F)cc2)nc1N", "activity change, negative = inhibition": "-4.36% (inactive)"},
      {"smiles": "CC(COc1ccccc1)N(CCCl)Cc1ccccc1", "note": "(stereo not given)", "activity change, negative = inhibition": "0.443% (inactive)"},
      {"smiles": "CN1C2CCC1CC(OC(=O)C(CO)c1ccccc1)C2", "note": "(stereo not given)", "outcome": "inactive"},
      {"smiles": "O=C(CCCN1CCC(O)(c2ccc(Cl)cc2)CC1)c1ccc(F)cc1", "activity change, negative = inhibition": "1.12% (inactive)"},
      {"smiles": "Cc1cnc(C(=O)NCCc2ccc(S(=O)(=O)NC(=O)NC3CCCCC3)cc2)cn1", "activity change, negative = inhibition": "-0.0341% (inactive)"},
      {"smiles": "CN1CCC(=C2c3ccccc3CC(=O)c3sccc32)CC1", "activity change, negative = inhibition": "3.13% (inactive)"},
      {"smiles": "NCCCCCC(=O)O", "activity change, negative = inhibition": "6.76% (inactive)"},
      {"smiles": "CN1C(C(=O)Nc2ccccn2)=C(O)c2ccccc2S1(=O)=O", "activity change, negative = inhibition": "-0.512% (inactive)"},
      {"smiles": "CC[N+](CC)(CC)CCOc1cccc(OCC[N+](CC)(CC)CC)c1OCC[N+](CC)(CC)CC", "activity change, negative = inhibition": "-0.0351% (inactive)"},
      {"smiles": "COc1ccccc1OCCNCC(O)COc1cccc2[nH]c3ccccc3c12", "note": "(stereo not given)", "activity change, negative = inhibition": "0.601% (inactive)"},
      {"smiles": "Clc1ccc(C(c2ccccc2Cl)C(Cl)Cl)cc1", "note": "(stereo not given)", "activity change, negative = inhibition": "-0.0239% (inactive)"},
      {"smiles": "COc1ccc(CCN(C)CCCC(C#N)(c2ccc(OC)c(OC)c2)C(C)C)cc1OC", "note": "(stereo not given)", "activity change, negative = inhibition": "0.476% (inactive)"},
      {"smiles": "CN(Cc1cnc2nc(N)nc(N)c2n1)c1ccc(C(=O)N[C@@H](CCC(=O)O)C(=O)O)cc1", "activity change, negative = inhibition": "-7.22% (inactive)"},
      {"smiles": "CN1CCN(C2=Nc3cc(Cl)ccc3Nc3ccccc32)CC1", "activity change, negative = inhibition": "0.69% (inactive)"},
      {"smiles": "CC(C)C(=O)Nc1ccc([N+](=O)[O-])c(C(F)(F)F)c1", "activity change, negative = inhibition": "0.469% (inactive)"},
      {"smiles": "Clc1ccc2c(c1)C(N1CCNCC1)=Nc1ccccc1O2", "activity change, negative = inhibition": "0.532% (inactive)"},
      {"smiles": "C[C@H]1c2cccc(O)c2C(O)=C2C(=O)[C@]3(O)C(O)=C(C(N)=O)C(=O)[C@@H](N(C)C)[C@@H]3[C@@H](O)[C@@H]21", "activity change, negative = inhibition": "5.02% (inactive)"},
      {"smiles": "CN(C)C(=O)C(CCN1CCC(O)(c2ccc(Cl)cc2)CC1)(c1ccccc1)c1ccccc1", "activity change, negative = inhibition": "1.34% (inactive)"},
      {"smiles": "OCCN1CCN(CCCN2c3ccccc3Sc3ccc(C(F)(F)F)cc32)CC1", "activity change, negative = inhibition": "-0.603% (inactive)"},
      {"smiles": "Cc1ccccc1N1C(=O)c2cc(S(N)(=O)=O)c(Cl)cc2NC1C", "note": "(stereo not given)", "activity change, negative = inhibition": "0.0443% (inactive)"},
      {"smiles": "Fc1ccc([C@@H]2CCNC[C@H]2COc2ccc3c(c2)OCO3)cc1", "activity change, negative = inhibition": "-0.969% (inactive)"}
    ]}
  ]
}
